# Measured values taken from PubChem BioAssay (NCATS).
# Inconclusive results are not listed. Values without a mark were called inactive. The source made the active and inactive calls. Calls follow the shape of the dose curve; as a rule, active = well fitted inhibition curve with a large enough effect; inconclusive = small, poorly fitted or top-dose-only effect; inactive = flat fitted curve, though single readings scatter.
# Tests used:
# [1] = test system: KB-3-1; test: Cytotoxic Profiling of Annotated Libraries Using Quantitative High-Throughput Screening (AID 1296008); conditions: Five cell lines viability, CellTiter-Glo ATP luminescence, 48-72 h; max response: active compounds read low; as to max response: % is scaled to controls: 0 for no effect and ±100 for the full control effect
# In short: (§1)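 Cells exposed to compounds for 48 or 72 hr at 37 degrees Celsius. Viability read as ATP-coupled luminescence with CellTiter-Glo after 10 min at room temperature.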
# [2] = test system: NIH3T3; test: as above; conditions: Five cell lines viability, CellTiter-Glo ATP luminescence, 48-72 h; max response: active compounds read low
# In short: as §1
# [3] = test system: MKL-2; test: qHTS assay to identify novel small-molecules to repurpose for Merkel cell carcinoma treatment (AID 1296009); conditions: MCC and control cell lines, CellTiter-Glo viability, 72 h
# In short: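 Dose-response viability screen; 72 hr exposure at 37 degree celsius; CellTiter-Glo added, 10 min room temperature, luminescence read; RLUs scaled between no-cell and DMSO wells.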
# [4] = test system: P93_24; test: qHTS profiling for inhibitors of Plasmodium falciparum proliferation (AID 504749); conditions: P. falciparum in erythrocytes, SYBR Green DNA, 72 h; series mostly up to 28.7 µM
# In short: (§2)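 Each compound contacts P. falciparum-infected red blood cells for 72 h at 37 C; lysis buffer (Tris, EDTA, saponin, Triton X, SYBR Green I) is added and fluorescence measured next morning; values normalized to controls.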
# [5] = test system: PAD; test: as above; conditions: P. falciparum in erythrocytes, SYBR Green DNA, 72 h; series mostly up to 28.7 µM
# In short: as §2
# [6] = test system: PC15; test: as above; conditions: P. falciparum in erythrocytes, SYBR Green DNA, 72 h; series mostly up to 28.7 µM
# In short: as §2
# [7] = test system: PC26; test: as above; conditions: P. falciparum in erythrocytes, SYBR Green DNA, 72 h; series mostly up to 28.7 µM
# In short: as §2
# [8] = test system: PC49; test: as above; conditions: P. falciparum in erythrocytes, SYBR Green DNA, 72 h; series mostly up to 28.7 µM
# In short: as §2
# [9] = test system: SC27B; test: as above; conditions: P. falciparum in erythrocytes, SYBR Green DNA, 72 h; series mostly up to 28.7 µM
# In short: as §2
# [10] = test system: TAB109; test: as above; conditions: P. falciparum in erythrocytes, SYBR Green DNA, 72 h; series mostly up to 28.7 µM
# In short: as §2
# [11] = test system: TAB113; test: as above; conditions: P. falciparum in erythrocytes, SYBR Green DNA, 72 h; series mostly up to 28.7 µM
# In short: as §2
# [12] = test system: TAB165; test: as above; conditions: P. falciparum in erythrocytes, SYBR Green DNA, 72 h; series mostly up to 28.7 µM
# In short: as §2
# [13] = test system: W2; test: as above; conditions: P. falciparum in erythrocytes, SYBR Green DNA, 72 h; series mostly up to 28.7 µM
# In short: as §2
# [14] = test system: P94_40; test: as above; conditions: P. falciparum in erythrocytes, SYBR Green DNA, 72 h
# In short: as §2
# Also: nearly all actives have a fitted effect of over 60% in size.
# Potency is read from the fitted curve at half-maximal effect.
compound,measurement,setting,value
COc1cc(CCO)ccc1O[C@@H]1O[C@H](CO)[C@@H](O)[C@H](O)[C@H]1O,max response,[1],7.87%
same,max response,[2],-23.9%
Oc1cccc(-c2c3nc(c(-c4cccc(O)c4)c4ccc([nH]4)c(-c4cccc(O)c4)c4nc(c(-c5cccc(O)c5)c5ccc2[nH]5)CC4)C=C3)c1,Potency,[1],16.4 µM (active)
same,Potency,[3],13.3 µM (active)
O=C(c1ccccc1)c1c(O)cc(O)cc1O[C@@H]1O[C@H](CO)[C@@H](O)[C@H](O)[C@H]1O,max response,[1],2.63%
O=C(Nc1ccnc(NC(=O)C2CC2)c1)c1c(Cl)cccc1Cl,Potency,[1],20.6 µM (active)
same,Potency,[2],6.51 µM (active)
CC(=O)O[C@@H]1[C@H](O[C@@H]2O[C@@H](CO)[C@H](O)[C@H]2O)[C@@H](O[C@@H]2O[C@@H](C)[C@H](O[C@@H]3OC[C@@H](O)[C@H](O)[C@H]3O)[C@@H](O)[C@H]2O)[C@H](OC(=O)[C@]23CCC(C)(C)C[C@H]2C2=CCC4[C@@]5(C)CC[C@H](O[C@@H]6O[C@H](C(=O)O)[C@@H](O)[C@H](O)[C@H]6O[C@@H]6O[C@H](CO)[C@H](O)[C@H](O)[C@H]6O)[C@@](C)(C=O)C5CC[C@@]4(C)[C@]2(C)C[C@H]3O)O[C@@H]1C (some centres undefined),max response,[1],8.09%
same,max response,[2],-0.852%
C=C1C(=O)O[C@@H]2C[C@H](C)[C@@H]3CC(=O)[C@H](O)[C@@]3(C)C[C@H]12,outcome,[1],inactive
same,max response,[2],-22.8%
CCCOc1ccc2nc(NC(=O)OC)sc2c1,Potency,[4],inactive
same,Potency,[5],inactive
same,Potency,[6],inactive
same,Potency,[7],inactive
same,Potency,[8],inactive
same,Potency,[9],inactive
same,Potency,[10],inactive
same,Potency,[11],inactive
same,Potency,[12],inactive
same,Potency,[13],inactive
same,Potency,[1],10.3 µM (active)
CCC/C=C/c1cc2c(C=O)c(O)c(CC=C(C)C)cc2o1,max response,[1],3.3%
same,max response,[2],-11.8%
C=C[C@@]1(C)CCC2C(=CCC3[C@]2(C)CCC[C@@]3(C)C(=O)O)C1 (some centres undefined),max response,[1],-10.5%
same,max response,[2],-28.5%
CN1CCN(C2=Nc3ccccc3Cc3ccccc32)CC1,max response,[1],2.98%
Cc1ccc(S(=O)(=O)N2CCC[C@H]2c2ccc(F)cc2)cc1,max response,[1],-12.3%
same,max response,[2],-13.3%
C=C1C(=O)O[C@@H]2C[C@]3(C)[C@@H](CCC(C)O)[C@@H]3C[C@H]12 (some centres undefined),outcome,[1],inactive
same,max response,[2],-15.1%
CCCN(CC)C(CC)C(=O)Nc1c(C)cccc1C (centres undefined),max response,[1],-6.86%
C=C(C)[C@@H]1CC=C(COC(=O)NC(=O)c2ncn3c(=O)n(C)nnc23)CC1,max response,[1],2.36%
same,Potency,[2],18.4 µM (active)
C=C[C@]1(C)C[C@H](O)[C@H]2C(=C)C(=O)O[C@@H]2[C@H]1C(=C)CO,max response,[2],-30%
C=CCNC1=C2C[C@@H](C)C[C@H](OC)[C@H](O)[C@@H](C)/C=C(\C)[C@H](OC(N)=O)[C@@H](OC)/C=C\C=C(/C)C(=O)NC(=CC1=O)C2=O,Potency,[4],1.26 µM (active)
same,Potency,[14],0.794 µM (active)
same,Potency,[5],2 µM (active)
same,Potency,[6],2 µM (active)
same,Potency,[7],1.51 µM (active)
same,Potency,[8],6.31 µM (active)
same,Potency,[9],1.78 µM (active)
same,Potency,[10],2 µM (active)
same,Potency,[11],1.78 µM (active)
same,Potency,[12],1.41 µM (active)
same,Potency,[13],1.2 µM (active)
same,max response,[1],-34.3%
NC(=O)C[C@@H](N)C(=O)O,max response,[1],-17.1%
CN(C)CCN(Cc1ccc(-c2ccc(CNCCc3ccccc3)cc2)cc1)C(=O)CCC1CCCC1,Potency,[1],4.61 µM (active)
same,Potency,[2],4.11 µM (active)
C=C1C(=O)O[C@H]2C1CCC(C)=C1C(=O)C=C(C)[C@@]12O (some centres undefined),max response,[1],-10.7%
same,max response,[2],-6.36%
Cc1ccc(-c2ncccn2)c(C(=O)N2C[C@H](COc3ccc(F)cn3)CC[C@H]2C)c1,max response,[1],1.72%
CC(=O)O[C@H]1CC[C@@]2(C)C(=CC[C@H]3[C@@H]4CC[C@H](C(C)=O)[C@@]4(C)CC[C@@H]32)C1,max response,[1],2.35%
CC(=O)O[C@@H]1[C@@H](OC(C)=O)[C@H](C)O[C@@H](O[C@H]2[C@@H]3C=CO[C@@H](O[C@@H]4O[C@H](CO)[C@@H](O)[C@H](O)[C@H]4O)[C@@H]3[C@@]3(CO)O[C@@H]23)[C@@H]1OC(=O)/C=C/c1ccccc1,max response,[1],2.67%
same,max response,[2],-8.05%
CC(O)(C(=O)O)C1CCC2(C)C1CCC1(C)C2CCC2C3(C)CCC(O)C(C)(COC4OC(CO)C(O)C(O)C4O)C3CCC21C (centres undefined),max response,[1],1.95%
same,max response,[2],-2.95%
C=C1C(=O)OC2/C=C(\C)CC/C=C(\C)CC(OC(C)=O)C12 (centres undefined),max response,[1],3.33%
same,Potency,[2],23.1 µM (active)
CC(C)(C)CC(=O)OCC(=O)[C@@]12OC(C)(C)O[C@@H]1C[C@H]1[C@@H]3CCC4=CC(=O)C=C[C@]4(C)[C@@]3(F)[C@@H](O)C[C@@]12C,max response,[1],0.193%
N#Cc1ccc(COc2ccc(-c3cccc4nc(NC(=O)C5CC5)nn34)cc2)cn1,max response,[1],-6.55%
same,Potency,[2],20.6 µM (active)
CC1(C)CN(C(=O)c2ccc(-c3cccc4nc(NC(=O)C5CC5)nn34)cc2)C1,outcome,[1],inactive
CCCOc1ccc(CCc2nc3cc(-c4c(C)noc4C)ccc3n2CCN2CCOCC2)cc1,max response,[1],-3.99%
same,max response,[2],-3.98%
CO/N=C(\C(=O)N[C@@H]1C(=O)N2C(C(=O)OCOC(=O)C(C)(C)C)=C(/C=C\c3scnc3C)CS[C@H]12)c1csc(N)n1,max response,[1],-14.1%
O=C(Nc1cccc(C(F)(F)F)c1)Nc1ccc(Br)cc1-c1nn[nH]n1,max response,[1],7.51%
CCN(CC)C(=O)c1ccc(Nc2nc(OCC3CCCCC3)c3[nH]cnc3n2)cc1,Potency,[1],14.6 µM (active)
same,Potency,[2],10.3 µM (active)
CCC(C)C(=O)OC1C(C)C2(O)C(C=C(CO)CC3(O)C(=O)C(C)=CC32)C2C(C)(C)C12OC(=O)C(C)C (centres undefined),max response,[1],7.48%
same,max response,[2],-1.26%
COc1cc2ncnc(Oc3ccc(CC(=O)Nc4cnn(C(C)C)c4)cc3)c2cc1OC,max response,[1],0.878%
same,Potency,[2],23.1 µM (active)
